# The supplement of paper PMC13380429
# How the values were obtained:
# [1] = test system: Vero E6 infected with SARS-CoV-2; experiment: morphology score (similarity to uninfected cells); higher = more like uninfected cells; details: 24 h
# [2] = test system: Vero E6 infected with SARS-CoV-2; experiment: SARS-CoV-2 infection rate relative to infected DMSO; higher = more infection, active = 60 or less; details: 24 h
SMILES,morphology score [1],SARS-CoV-2 infection rate [2]
CC(=O)NCC(=O)N[C@H](CCC(=O)O)C(=O)O [N-acetylglycyl-D-glutamic-acid] (10 µM),0.127,98% (inactive)
Oc1ccc2c(c1)CC[C@H](c1ccccc1)[C@@H]2c1ccc(OCCN2CCCC2)cc1 [lasofoxifene] (0.833333 µM),0.106,97% (inactive)
CCN1CCN(Cc2ccc(-c3cc4c(N[C@H](C)c5ccccc5)ncnc4[nH]3)cc2)CC1 (10 µM),-0.144,124% (inactive)
N#CC(C#N)=Cc1ccc(O)c(O)c1 [tyrphostin-AG-18] (10 µM),0.204,100% (inactive)
C=CCNC1=C2C[C@@H](C)C[C@H](OC)[C@H](O)[C@@H](C)/C=C(\C)[C@H](OC(N)=O)[C@@H](OC)/C=C\C=C(/C)C(=O)NC(=CC1=O)C2=O [tanespimycin] (10 µM),-0.0472,114% (inactive)
CCc1cnc(N2CCC(c3nc(COc4ccc(-n5cnnn5)cc4)cs3)CC2)nc1 (10 µM),0.0438,97% (inactive)
COc1cccc([C@@H](C)NCCCc2ccccc2Cl)c1 [tecalcet] (10 µM),0.534,50.5% (active)
Cc1ccc(C)c(OCCCC(C)(C)C(=O)O)c1 [gemfibrozil] (10 µM),-0.0506,98.5% (inactive)
CCCC[N+]1(C)[C@@H]2C[C@@H](OC(=O)[C@H](CO)c3ccccc3)C[C@H]1[C@@H]1O[C@@H]12 (stereo not given in full) [butylscopolamine-bromide] (10 µM),0.191,102% (inactive)
C#CCOC(=O)C1=CCCN(C)C1 [arecaidine-propargyl-ester] (10 µM),0.0331,93.5% (inactive)
